# Measurements as given in PubChem BioAssay AID1631 (National Center for Advancing Translational Sciences (NCATS), 2009).
# In all, about 260,000 compounds went through this assay and about 890 (0.34%) were called active. Not shown: some 1% with an inconclusive outcome. The entries come from a sample that favours actives as a whole. Entries that show only a call come without a potency. Unmarked numbers belong to inactive results. The call rests on the fitted dose curve; in most records, active means well fitted activation curve with a large enough effect; inconclusive means small, poorly fitted or top-dose-only effect; inactive means no such curve, though single readings can be large or run the other way.
# Target: Pyruvate kinase PKM (Homo sapiens) (UniProt P14618)
# Test: qHTS Assay for Activators of Human Muscle isoform 2 Pyruvate Kinase; further: nearly all actives have a fitted effect of over 55% in size
# Details: purified PKM2, Kinase-Glo ATP luminescence; Potency: activation; series mostly up to 57.5 µM
# Excerpt: NIH Chemical Genomics Center [NCGC] Matthew G. Vander Heiden, M.D., Ph.D. [Harvard Medical School, 77 Avenue Louis Pasteur, Boston, MA 02115] MLPCN Grant: 1 R03 MH085679-01 NCGC Assay Overview: Human pyruvate kinase muscle 2 (hPK-M2) enzyme was supplied as a highly purified (>95% pure) preparation from Harvard Medical School and assayed for its ability to generate ATP from ADP using phosphoenolpyruvate (PEP) as a substrate. ATP generation was detected in a coupled reaction by luciferase-mediated luminescence, an ATP-dependent process. […] The enzyme was assayed at an intermediate level of activity to screen for both inhibitors and activators.
# NCGC Assay Protocol Summary: Three uL of substrate mix (at r.t.) in assay buffer (50 mM Imidazole pH7.2, 50 mM KCl, 7 mM MgCl2, 0.01% Tween 20, 0.05% BSA) was dispensed into white solid bottom 1,536 well microtiter plates so that the final concentrations of substrates in the assay were 0.1 mM ADP and 0.5 mM PEP. 23 nL of compound were delivered by a pin tool and 1 uL of enzyme mix in assay buffer (4 degree Celsius) was added. Plates were incubated at room temperature for 1 hour. Two uL of detection mix (Kinase-Glo, Promega; at 4 degree Celsius protected from light) was added and luminescence read by a ViewLux (Perkin Elmer) at 5 second exposure/plate. Data were normalized to the uninhibited and AC100 inhibition (no enzyme). To monitor activation, the first column contained a titration of the activator, NCGC00031955-01 (16-point 1:2 dilutions in duplicate starting at 57 uM) and the first 16 rows of column 4 contained 57 uM of NCGC00031955-01.
# Potency means the concentration at half of the fitted maximal effect.
# Chain of Pyruvate kinase PKM (Homo sapiens) (P14618 whole entry, looked up, canonical isoform): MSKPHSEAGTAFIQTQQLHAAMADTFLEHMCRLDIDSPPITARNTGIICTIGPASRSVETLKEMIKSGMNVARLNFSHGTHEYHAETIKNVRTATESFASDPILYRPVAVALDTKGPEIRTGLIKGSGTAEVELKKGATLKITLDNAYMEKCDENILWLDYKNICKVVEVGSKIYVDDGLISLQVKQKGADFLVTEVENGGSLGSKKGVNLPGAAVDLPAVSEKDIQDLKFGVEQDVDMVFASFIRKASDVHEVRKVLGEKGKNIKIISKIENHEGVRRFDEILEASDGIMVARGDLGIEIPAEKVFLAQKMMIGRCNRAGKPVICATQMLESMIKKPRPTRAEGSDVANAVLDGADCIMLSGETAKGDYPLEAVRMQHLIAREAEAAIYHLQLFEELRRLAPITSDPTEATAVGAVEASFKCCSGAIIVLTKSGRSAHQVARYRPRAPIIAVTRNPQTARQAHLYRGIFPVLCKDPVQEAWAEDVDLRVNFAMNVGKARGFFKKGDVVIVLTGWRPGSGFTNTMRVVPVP
Compound,Potency,activation
CCN1C(=S)N[C@@H](CCc2ccccc2)[C@H](C(=O)OC)[C@H]1C,inactive,–
Cc1ccc(C)c(S(=O)(=O)Nc2cccc(-n3cnnn3)c2)c1,14.1 µM (active),–
O=C(NCc1ccc2c(c1)OCO2)C1CCCN(S(=O)(=O)c2cccs2)C1 (stereo not given),inactive,–
Cc1ccc(C)c(S(=O)(=O)Nc2cc(C)on2)c1,inactive,–
Nc1cccc(S(=O)(=O)Nc2ccc(SC(F)F)cc2)c1,14.1 µM (active),–
Cc1ccccc1CN1C[C@@H]2C[C@@H](c3cn(C)nc3-c3ccccc3)N3CCC[C@@]23C1=O,5.62 µM (active),–
COc1ccc(C2CC(c3ccccc3)=NN2C(=O)c2ccc(Cl)c([N+](=O)[O-])c2)cc1 (stereo not given),inactive,–
CC(=O)c1cc2c(cc1NC(=O)Cn1nc(-c3ccc(F)cc3)ccc1=O)OCO2,inactive,–
CCC(=O)Nc1nc(C)c(C(=O)Nc2cccc(Cl)c2)s1,inactive,–
Cc1noc(C)c1CSCC(=O)N(CCC(C)C)c1c(N)n(Cc2ccccc2)c(=O)[nH]c1=O,inactive,–
Cc1ccccc1CN1C[C@@H]2C[C@@H](c3ccc4nsnc4c3)N3CCC[C@@]23C1=O,inactive,–
CC(=O)N1CCc2c(sc(NC(=O)CCS(=O)(=O)c3ccccc3)c2C#N)C1,inactive,–
CC1(C(=O)NCCc2c[nH]c3ccccc23)C=CC2(CCCCC2)N1C(=O)c1ccccc1 (stereo not given),inactive,–
Cc1cccc(NC(=S)NCCc2ccc(Cl)cc2)c1C,inactive,–
CCC(C)c1ccc(NC(=S)N2CCCC2)cc1 (stereo not given),inactive,–
Brc1c(CSc2nncc3ccccc23)nc2ccccn12,4.47 µM (active),–
CCOC(=O)C1(CCOc2ccccc2)CCN(Cc2ccc(C#CCCO)cc2)CC1,inactive,–
CN(CC1CCCO1)S(=O)(=O)c1ccc(C(=O)Nc2ccc([N+](=O)[O-])cc2)cc1 (stereo not given),inactive,–
O=c1cc(CO)oc(C(Nc2cccc(C(F)(F)F)c2)c2ccccn2)c1O (stereo not given),25.1 µM (active),–
O=C(Nc1nnc(C2=COCCO2)o1)c1ccc([N+](=O)[O-])s1,inactive,–
CCC(C)(C)NC(=O)C(c1ccc(O)cc1)N(Cc1ccco1)C(=O)CCC(=O)Nc1ccccn1 (stereo not given),inactive,–
C=C(C)Cn1c(SCC(=O)NCc2ccco2)nc2sc3c(c2c1=O)CCC3,inactive,–

Compound,Potency,activation
O=C(NCC(=O)N1CCN(c2ncc(C(F)(F)F)cc2Cl)CC1)c1ccc(Br)o1,inactive,–
CC(C)C(C)NC(=O)COc1nc2ccccc2nc1N(C)C1CCCCC1 (stereo not given),inactive,–
COCc1cc(=O)n2[nH]c(C)c(-c3ccccc3)c2n1,–,"-8.06% [at 11.5 µM, 0% is enzyme alone, no compound]"
CC/C=C/C(=O)N1CC2(CC(c3cccc(NC(=O)CC)c3)=NO2)C[C@H]1C(N)=O (stereo not given in full),inactive,–
O=C(Nc1ccc(S(=O)(=O)Nc2ccccn2)cc1)c1ccccc1,inactive,–
CCn1cc(CN2CCC(C(=O)Nc3cccc(-c4cccc(Cl)c4)c3)CC2)c(C)n1,inactive,–
CCc1ccc(CNC(=O)C2CCN(c3nnc(C)c4c(C)n(-c5ccc(C)cc5)nc34)CC2)cc1,–,"-0.982% [at 0.46 µM, 0% is enzyme alone, no compound]"
COc1ccc(C(=O)CC(=O)c2ccc(C)cc2)c(O)c1,inactive,–
CCOC(=O)C1(CCOc2ccccc2)CCN(Cc2cc(OC)cc(OC)c2)CC1,inactive,–
Cc1ccc(NC(=S)Nc2ccc(F)cc2)cc1,inactive,–
C[N+](C)(C)CCNC(=O)c1c(O)c2c([nH]c1=O)CCCC2,inactive,–
Cc1ccc(CN2CCN(Cc3cn(C)nc3-c3ccccc3)CC2CCO)o1 (stereo not given),inactive,–
CCOC(=O)C1(Cc2ccccc2C)CCCN(C(=O)c2ccc(COC)o2)C1 (stereo not given),inactive,–
O=C(Nc1cccc(C(F)(F)F)c1)c1cnccn1,inactive,–
COc1ccc(C2=NN(C(=O)CCC(=O)O)C(c3cccs3)C2)cc1OC (stereo not given),inactive,–
C/C=C(/C)C(=O)Nc1cccc(C2=NOC3(C2)C[C@@H](C(N)=O)N(C(=O)C2(C)CC2)C3)c1 (stereo not given in full),inactive,–
Cc1ccccc1NC(=O)CSc1nc2ccc(Nc3nc(N4CCOCC4)nc(N4CCOCC4)n3)cc2s1,inactive,–
O=c1c2ccccc2nc(CSc2nnnn2-c2ccccc2)n1-c1ccccc1,inactive,–
CCOC(=O)c1ccc(NC(=O)Cc2cccs2)cc1,inactive,–
CCCCC(=O)Nc1ccccc1N1CCN(c2ccc(F)cc2)CC1,–,"-1.04% [at 11.5 µM, 0% is enzyme alone, no compound]"
Cc1cc2c(cc1S(=O)(=O)NCc1ccc(Cl)cc1)OCC(=O)N2,inactive,–
COC(=O)c1ccccc1NC(=O)C1CCN(C(=O)N2CCOc3ccccc32)CC1,inactive,–

Compound,Potency,activation
COc1cc(/C=N/Nc2nc3ccccc3s2)ccc1O,inactive,–
COc1ccc(CCn2c(=N)c(C(=O)NCc3ccco3)cc3c(=O)n4cccc(C)c4nc32)cc1,inactive,–
Cc1ccccc1-c1nnn(CC(=O)c2ccc(S(=O)(=O)N3CCCC3)cc2)n1,7.94 µM (active),–
O=C(N/N=C\c1cc2c(cc1Cl)OCO2)c1ccc(Br)s1,inactive,–
CC(=O)c1cc(C#N)c(SCC(=O)Nc2nccs2)nc1C,1 µM (active),–
Cc1cccc(CSc2nc3c(c(=O)n2C)SCC3)c1,15.8 µM (active),–
COc1ccccc1CN(C)C(=O)c1cc2ccccc2o1,inactive,–
O=C(c1ccc2c(c1)OCCO2)C1CCN(S(=O)(=O)c2cccc(F)c2)CC1,inactive,–
O=c1c2ccccc2nnn1CSc1nnnn1-c1ccccc1,28.2 µM (active),–
COc1ccc(C2=NN(C(C)=O)C(c3ccccc3)C2)cc1 (stereo not given),inactive,–
CCn1c(SCc2ccccc2)nc2c(c1=O)SCC2,inactive,–
CNC(=O)COc1ccc(S(=O)(=O)Nc2ccccc2)cc1,10 µM (active),–
COc1ccc(CN2CCCC(N3CCc4ccccc4C3)C2)c(O)c1 (stereo not given),inactive,–
COc1ccc(Nc2ncnc3ccc(Br)cc23)c(OC)c1,inactive,–
CCCc1cc(C(=O)N2CCCC(CO)(CCCc3ccccc3)C2)n(C)n1 (stereo not given),inactive,–
COC(=O)CN1C(=O)[C@H]2[C@@H](C3CC3)N3C(=O)CN(Cc4ccc(-c5ccccc5)cc4)C(=O)[C@@]3(Cc3ccccc3)[C@H]2C1=O,inactive,–
CCN(C(=O)COc1ccc(C(=O)c2ccccc2)cc1)c1ccccc1,inactive,–
CN(C(=O)CSc1nncc2ccccc12)C1CCCCC1,inactive,–
CCC(C)c1ccccc1NC(=O)CN(C)CC(=O)Nc1ccccc1SC (stereo not given),inactive,–
CC(CN1CCOCC1)OC(=O)c1ccc(C(C)(C)C)cc1 (stereo not given),inactive,–
Cc1ccc(NC(=O)CSc2cccc3cccnc23)c(C)c1,inactive,–
